{
  "source": "PubChem BioAssay AID504800",
  "about": "(The Scripps Research Institute Molecular Screening Center, 2011)",
  "note": "The list shows a part of the results. Unmarked numbers belong to inactive results. Calls of active or inactive are those of the source.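 The calls were made as follows: active = mean activation over replicate wells exceeds the adjusted hit threshold taken from the earlier primary screen (cut at about 20% in these data); inactive = the rest.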",
  "data": [
    {"target": "cAMP-dependent protein kinase type I-alpha regulatory subunit (Bos taurus) (UniProt P00514)", "sequence (P00514 whole entry, looked up)": "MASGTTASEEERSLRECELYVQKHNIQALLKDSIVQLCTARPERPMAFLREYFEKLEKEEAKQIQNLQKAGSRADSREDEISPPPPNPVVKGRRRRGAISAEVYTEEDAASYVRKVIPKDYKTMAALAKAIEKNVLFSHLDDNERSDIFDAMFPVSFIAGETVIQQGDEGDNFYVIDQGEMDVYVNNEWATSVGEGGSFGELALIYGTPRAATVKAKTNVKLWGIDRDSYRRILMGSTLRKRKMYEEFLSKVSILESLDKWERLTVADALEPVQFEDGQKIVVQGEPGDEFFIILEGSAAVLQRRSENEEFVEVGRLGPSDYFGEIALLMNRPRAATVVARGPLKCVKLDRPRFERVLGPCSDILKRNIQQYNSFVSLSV", "assay": "activators of PKA-R1A holoenzyme, confirmation, biochemical, fluorescence polarization, Cy5-IP20, triplicate (AID 504800);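 also: 0% = holoenzyme mix with DMSO only and 100% = cGMP-activated control wells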", "conditions": "PKA-R1A holoenzyme dissociation, at 11.4 µM, hits give high values", "values": [
      {"compound": "COc1ccc(NC(=O)c2ccc(C#CC(C)(C)O)cc2)cc1", "activation": "-0.53%"},
      {"compound": "CCCC(=O)Nc1ncnc2c1ncn2[C@@H]1O[C@@H]2OP(=O)(O)OC[C@H]2[C@H]1OC(=O)CCC", "activation": "43.8% (active)"},
      {"compound": "CCOc1cc(C(=O)Nc2c(C)ccc3nsnc23)cc(OCC)c1OCC", "activation": "-1.31%"},
      {"compound": "COc1ccc(CNc2nnnn2C)cc1", "activation": "6.31%"},
      {"compound": "N#Cc1ccccc1CN1C(=O)S/C(=C/c2cccn2-c2cccc(C(=O)O)c2)C1=O", "activation": "26.8% (active)"},
      {"compound": "Cc1ccc2nc3c(cc(C(=O)NCCc4ccccc4)c(=N)n3CC3CCCO3)c(=O)n2c1", "note": "(stereo not given)", "activation": "4.46%"},
      {"compound": "COc1ccccc1N1CC(C(=O)Nc2nnc(SCC(=O)NC(C)C)s2)CC1=O", "note": "(stereo not given)", "activation": "-1.21%"},
      {"compound": "CN(C(=O)CSc1nnc(Nc2ccccc2)s1)C1CCS(=O)(=O)C1", "note": "(stereo not given)", "activation": "1.24%"},
      {"compound": "CCC(Oc1ccccc1C)C(=O)Nc1ccc(S(=O)(=O)Nc2cc(C)on2)cc1", "note": "(stereo not given)", "activation": "2.1%"},
      {"compound": "O=C(Nc1ccc2c(c1)[C@@H]1C[C@@H](CC(=O)N3CCCCC3)O[C@@H](CO)[C@@H]1O2)NC1CCCCC1", "activation": "4.17%"}
    ]}
  ]
}
